Measured values published in paper PMC4336329 (PLoS ONE, 2015).
The whole screen tested about 310,000 compounds, of which about 2,200 (0.71%) showed an effect of 50% or more. Effects have a minus sign here. Only a selection was taken, and strong results are over-represented in it overall.

Molecular target: human ether-à-go-go-related gene (hERG) potassium channel (human, UniProt Q12809)
Assay: primary screen, population patch clamp on CHO cells stably expressing hERG; higher = less effect of the substance

human ether-à-go-go-related gene (hERG) potassium channel, sequence (Q12809 whole entry, looked up): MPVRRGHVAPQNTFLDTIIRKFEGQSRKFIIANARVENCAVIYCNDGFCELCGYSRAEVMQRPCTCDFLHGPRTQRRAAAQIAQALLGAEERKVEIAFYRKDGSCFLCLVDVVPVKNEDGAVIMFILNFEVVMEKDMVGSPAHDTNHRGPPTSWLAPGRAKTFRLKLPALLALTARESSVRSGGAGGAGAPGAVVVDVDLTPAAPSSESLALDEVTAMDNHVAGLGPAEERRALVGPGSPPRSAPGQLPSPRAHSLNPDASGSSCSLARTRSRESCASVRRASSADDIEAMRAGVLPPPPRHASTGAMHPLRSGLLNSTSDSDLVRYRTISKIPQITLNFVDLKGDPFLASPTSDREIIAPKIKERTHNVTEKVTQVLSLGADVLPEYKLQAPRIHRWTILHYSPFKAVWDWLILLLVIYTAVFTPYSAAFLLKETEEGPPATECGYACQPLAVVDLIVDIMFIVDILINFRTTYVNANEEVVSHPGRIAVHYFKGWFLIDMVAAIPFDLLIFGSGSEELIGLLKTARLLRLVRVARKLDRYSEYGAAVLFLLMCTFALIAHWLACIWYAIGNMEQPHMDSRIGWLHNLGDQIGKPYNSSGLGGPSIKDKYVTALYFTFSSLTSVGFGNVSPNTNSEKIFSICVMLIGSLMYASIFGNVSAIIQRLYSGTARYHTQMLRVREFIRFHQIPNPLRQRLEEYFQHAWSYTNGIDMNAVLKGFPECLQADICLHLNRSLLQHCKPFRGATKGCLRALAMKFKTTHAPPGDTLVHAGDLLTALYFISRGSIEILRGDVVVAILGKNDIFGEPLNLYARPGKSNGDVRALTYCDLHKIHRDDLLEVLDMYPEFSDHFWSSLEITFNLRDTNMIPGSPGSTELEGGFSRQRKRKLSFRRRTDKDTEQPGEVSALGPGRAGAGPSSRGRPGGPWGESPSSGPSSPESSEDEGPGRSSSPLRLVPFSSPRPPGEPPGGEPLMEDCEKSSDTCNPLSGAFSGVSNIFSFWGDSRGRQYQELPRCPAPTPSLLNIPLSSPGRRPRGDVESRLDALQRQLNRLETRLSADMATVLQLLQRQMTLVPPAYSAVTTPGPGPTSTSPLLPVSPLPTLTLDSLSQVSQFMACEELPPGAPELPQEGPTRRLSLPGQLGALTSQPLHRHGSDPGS

Structure (SMILES)	hERG current change (%, negative = inhibition) at 1uM [%]
O=C(/C=C/c1ccoc1)c1ccccc1O	3.71
C[N+](C)(C)CCCCCCCCCC[N+](C)(C)C.[Br-]	7.97
CCc1ccc(NC(=O)CSCCN2C(=O)c3ccccc3C2=O)cc1	-8.99
COc1ccc(CN2CCCC(CNC(=O)c3ccc(F)cc3)C2)cc1OC (stereo not drawn)	-54.3
CN1C(=O)/C(=N/OC(=O)c2ccccc2)c2ccccc21	-4.57
O=S(=O)(c1ccc(F)c(F)c1)N1CCN(Cc2ccc3c(c2)OCO3)CC1	-9.04
Cc1ccc2nc3c(cc(C(=O)NCCc4ccccc4)c(=N)n3CCCN3CCOCC3)c(=O)n2c1	-77.5
O=C(O)C(Oc1ccc2c(-c3ccccc3)cc(=O)oc2c1)c1ccccc1 (stereo not drawn)	9.07
O=C(c1ccc(OC2CCN(CCCc3ccccc3)CC2)cc1)N1CCCC1	-55.2
COCCCNC(=O)CN(c1cc(Cl)cc(Cl)c1)S(C)(=O)=O	8.12
O=C(CN1CCC(n2nnc3ccccc32)CC1)NCc1cccs1	-47.3
CCn1ccnc1CN1CCCC(C(=O)c2cccc(C(F)(F)F)c2)C1 (stereo not drawn)	1.55
Cc1ccc(C(=O)Oc2ccc(Cl)c3cccnc23)cc1[N+](=O)[O-]	15
CC(=O)Nc1ccc(S(=O)(=O)Nc2ccc(S(=O)(=O)N3CCCC3)cc2)cc1	4.58
Cn1c(CCN2CCCCC2)nc2cc(NS(=O)(=O)c3ccc(F)cc3)ccc21	-57.5
COc1cccc(S(=O)(=O)NCC(=O)N2CCCCCC2)c1	25
COc1ccccc1NC(=O)c1ccc(S(=O)(=O)NCc2ccco2)cc1	13.8
CC(C)CC(=O)N1CCN(S(=O)(=O)c2ccccc2)CC1	8.07
Cc1ccc(S(=O)(=O)NCC2COc3ccccc3O2)cc1 (stereo not drawn)	6.71
CCc1ccc(CN2CCC(Oc3ccc(C(=O)N4CCCCC4)cc3)CC2)cc1	-61.5
Cc1ccc(C)c(OCCC(=O)NNC(=O)c2ccccc2)c1	10.8
CCCCNC(=O)/C=C/c1cccs1	24.3
Br.O=C(CN1CCCCC1)c1ccc(OC(F)F)cc1	-63.4

Structure (SMILES)	hERG current change (%, negative = inhibition) at 1uM [%]
O=C(O)c1ccc2c(c1)C(=O)N(c1cc([N+](=O)[O-])ccn1)C2=O	10.8
COc1cccc(OC)c1CN1CCCC(C(=O)c2ccccc2SC)C1 (stereo not drawn)	-37.8
CCCn1c2ccccc2c2cnn(CC(=O)NCCOC)c(=O)c21	6.19
Cc1ccc(NC(=O)COC(=O)Cn2cnc3c2c(=O)n(C)c(=O)n3C)c(Cl)c1	13.3
CCN(CC(=O)Nc1ccc(NC(C)=O)cc1)C(=O)CSc1nnc(-c2ccco2)n1CC	16.2
Cc1cc(C(=O)N2CC(C)CC(C)C2)n(-c2ccccc2)n1 (stereo not drawn)	16.6
CCOc1ccc2nc(C)cc(Nc3ccc(N4CCOCC4)cc3)c2c1.Cl	-60.6
CCc1ccc(Nc2ncc3c(n2)CC(c2ccco2)CC3=O)cc1 (stereo not drawn)	5.43
CCOC(=O)C1(C)/C(=N/Nc2ccccc2)C(=O)C(=O)N1c1ccccc1 (stereo not drawn)	-3.13
COc1cccc(CNC(=O)CCC2CCCN(C/C=C/c3ccccc3OC)C2)c1 (stereo not drawn)	-34.5
COC(=O)c1ccccc1NC(=S)NC(=O)c1ccc(C)cc1	9.88
O=S(=O)(NCC(c1cccnc1)N1CCN(Cc2ccccc2)CC1)c1ccccc1 (stereo not drawn)	-52.4
C=CCOC(=O)Nc1ccc(Cl)cc1NC(=O)OCC=C	0.411
COc1ccc(-n2c(-c3ccc(Br)cc3)c[n+]3c2SC(C)C3)cc1.[Br-] (stereo not drawn)	-26
Cc1cc(C(=O)NC2CC(C)(C)Cc3c2cnn3-c2ccc(F)cc2)nn1C (stereo not drawn)	5.91
Cc1cc2[nH]c3c(c[n+](C)c4ccccc34)c2cc1C.[I-]	-75.9
Cc1ccc(N2NC(=O)/C(=C\c3cc4c(cc3[N+](=O)[O-])OCO4)C2=O)cc1C	0.881
CCCn1c(=N)c(C(=O)NC2CCCC2)cc2c(=O)n3cccc(C)c3nc21	-84.1
OCCC1CN(Cc2cnc(-c3ccc(Cl)cc3)nc2)CCN1C1CCCC1 (stereo not drawn)	-62
Cc1ccc2cc(C#N)c(N3CCN(C(=O)c4ccccc4)CC3)nc2c1	-6.89
CCN1CCN(c2oc(COc3ccc(-c4ccccc4)cc3)nc2C#N)CC1	10.1
F[B-](F)(F)F.OCC[NH+]=c1cc(-c2ccccc2)oc2ccc(Cl)cc12	-71.1
COc1cccc(OCC(O)CN2CCC(C)CC2)c1.Cl (stereo not drawn)	3.42

Structure (SMILES)	hERG current change (%, negative = inhibition) at 1uM [%]
CCCCCn1c(=NC(=O)c2cccnc2)c(C#N)cc2c(=O)n3cccc(C)c3nc21	-5.66
Cc1ccc2nc(SCC(=O)NCc3ccco3)nc(=O)n2c1	11.3
O=C(Nc1cccc(Cl)c1)c1cncn1-c1ccc(F)cc1	-52.8
CC(=O)OCCNc1cc(SC(C)C)c2nonc2c1[N+](=O)[O-]	3.63
CCN(CC)CCSc1nnc2c3ccccc3n(CCc3ccccc3)c2n1	-18.1
CC1OC2(OC1C)C(=O)Nc1ccccc12 (stereo not drawn)	6.93
O=C(CCS(=O)(=O)c1ccc(Br)cc1)Nc1ccccn1	15.2
COc1ccc(OCC(=O)Nc2cc(-c3nn4c(C)nnc4s3)ccc2C)cc1	3.66
COCc1cc(CN2CCN(Cc3ccsc3)C(CCO)C2)ccc1OC (stereo not drawn)	-56.6
Nc1[nH]c(N=NC(=O)c2ccccc2O)c2ccccc12	-57.5
Cn1c(CN2CCN(C(=O)c3ccc(F)cc3)CC2)nc2cc([N+](=O)[O-])ccc21	-59.1
Cc1oc(-c2cccc(F)c2)nc1CN1CCCCC1CCn1cccn1 (stereo not drawn)	-40.1
Cc1ccc(-c2cc(-c3ccc(C)cc3)[n+](-c3ccccc3)c(-c3ccc(C)cc3)c2)cc1.[O-][Cl+3]([O-])([O-])[O-]	-77.3
Br.Cc1ccc(C)c(C(=O)CN2C3=NCCCN3c3ccccc32)c1	-43
CCOC(=O)c1c(NC(=O)CN2CCCCC2)sc2c1CCN(C(=O)OCC)C2	2.11
O=C1NN=COc2ccccc21	4.08
Cc1nc2ccc([N+](=O)[O-])cc2c(=O)n1Cc1ccc(Br)cc1	14.8
COc1ccc(NC(=S)N(CCCN2CCN(C)CC2)Cc2cccs2)cc1	-14
CCc1c(C)nc2ncnn2c1NCc1cccs1	6.69
CCN(CC)CCOC(=O)C(Cc1cccc2ccccc12)CC1CCCO1.O=C(O)C(=O)O (stereo not drawn)	-20.2
COc1cccc(CN(C)CC(=O)NCc2ccccc2Cl)c1OC	10.6
Cc1ccc(NC(=O)Cc2ccc([N+](=O)[O-])cc2)c(Br)c1	5.32
CC(C)CCN1CCN(Cc2cccn2-c2nccs2)CC1CCO (stereo not drawn)	-17.6

Structure (SMILES)	hERG current change (%, negative = inhibition) at 1uM [%]
Cc1ccc(C(=O)N2CCN(c3ccc([N+](=O)[O-])cc3-n3cccc3)CC2)cc1	-16.4
Cc1ccc2nc3c(cc(C(=O)NC4CCCC4)c(=N)n3C3CCCCC3)c(=O)n2c1	-86.2
O=C(Cn1cc2c(n1)CCCC2)N1CCCC1	8.36
O=C(NCCN1CCOCC1)c1ccc(CS(=O)(=O)c2ccc(Br)cc2)o1	-0.189
CN(CC(=O)Nc1ccc(Cl)c(C(F)(F)F)c1)C(=O)c1cn2ccccc2n1	5.27
CC(=O)c1cccc(Nc2cc(C)nc3ccc(C)cc23)c1.Cl	-13.7
Cc1cc(Cl)c(OCCCNC2CCCC2)c(Br)c1.O=C(O)C(=O)O	-6.84
O=C(OCC(=O)N1CCCC1)c1c(Cl)ccc(Cl)c1Cl	9.45
CCC(C)N(C(=O)COC(=O)c1nc2nc(C)cc(C)n2n1)C1CCS(=O)(=O)C1 (stereo not drawn)	21.2
CC(=O)Nc1ccc(-c2nnc(SCc3ccccc3C#N)n2C)cc1	-5.5
CCOc1ccc(C(=O)CCC(=O)N(CC)CC(=O)NCc2ccc(Cl)cc2)cc1	-8.36
CC(C)C[C@H](NC(=O)c1nc[nH]c1C(=O)N[C@@H](CC(C)C)C(=O)OCc1ccccc1)C(=O)OCc1ccccc1	9.56
O=C(NCc1ccco1)c1cc2n(n1)C(C(F)(F)F)CC(c1ccc(F)cc1)N2 (stereo not drawn)	-4.18
CCOCCCn1c(=N)c(S(=O)(=O)c2ccc(C)cc2)cc2c(=O)n3cc(C)ccc3nc21	16.1
COCc1cc(=O)[nH]c(Nc2nc(C)c3cc(OC)ccc3n2)n1	10
O=[N+]([O-])c1ccc(S(=O)(=O)NCCN2CCOCC2)cc1	12.6
COC(=O)CC1NCCc2cc(OC)c(OC)cc21 (stereo not drawn)	5.12
Cc1ccccc1OCCC(=O)Nc1ccccc1C(=O)N1CCCCC1	10.9
C[C@H]1CN=C(N(C)C)N1CCC1CCCCC1	13.6
COc1ccc(CNS(=O)(=O)c2ccc(-n3cnnn3)c(OC)c2)cc1	-2.65
CCOC(=O)c1ccc(NC(=O)CNC(=O)c2ccccc2)cc1	7.06
